High-throughput results (PubChem)
In the library only some 2.4% were active in any assay of this set; here they are far more common.
SENP8 block-1: inhibitors of human SENP8 protease; recombinant SENP8, Nedd8 substrate fluorescence; inhibition, % at 20 µM; 360,000 compounds, 0.64% hits; in the data active means inhibition mostly above about 40%, no sharp cut-off; inactive means mostly below about 27%
SENP7 block: SENP7 protease inhibition; inhibition, % at 5 µM; 330,000 compounds, 1.5% hits; recombinant SENP7, Z-RLRGG-aminoluciferin luminescence, 40 min;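 active means inhibition above about 50% at the single test dose, limit read from the data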;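 further: plate controls were DMSO with enzyme for no effect and no enzyme buffer wells for full effect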
Target sequence (Q9BQF6 706-1050 limits assumed): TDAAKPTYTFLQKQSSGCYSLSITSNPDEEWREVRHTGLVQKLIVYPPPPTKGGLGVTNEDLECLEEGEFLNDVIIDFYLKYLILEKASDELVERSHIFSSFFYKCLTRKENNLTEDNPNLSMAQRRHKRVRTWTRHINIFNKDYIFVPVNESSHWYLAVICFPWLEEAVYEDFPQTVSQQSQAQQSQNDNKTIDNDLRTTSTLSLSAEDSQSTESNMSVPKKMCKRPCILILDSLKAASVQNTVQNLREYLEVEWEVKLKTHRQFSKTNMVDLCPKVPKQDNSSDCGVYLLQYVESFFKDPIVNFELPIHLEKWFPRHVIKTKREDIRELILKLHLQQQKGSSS
SENP6 inh: SENP6 protease inhibition; Q9GZR1; Recombinant SENP6 catalytic domain, aminoluciferin luminescence; inhibition, % at 10 µM; 330,000 compounds, 1.8% hits;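 active means inhibition above about 50% at the single tested dose, limit read from the data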;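 further: plate controls were DMSO wells with enzyme for no effect and DMSO wells lacking enzyme for full effect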
SENP8 block-2: inhibitors of human SENP8 protease. Q96LD8. AID 2540. purified SENP8, Z-RLRGG-aminoluciferin cleavage, luminescence. inhibition, % at 10 µM. 330,000 compounds, 1.2% hits; in the data active means inhibition above about 50%
Platelet DG rel: platelet dense granule release activity; human platelet-rich plasma, SFLLRN dense granule ATP release, luminescence; inhibition, %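 (compounds screened at 7.5 µM in platelet-rich plasma)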; 300,000 compounds, 0.22% hits;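 active means mean replicate score, as percent of positive control, at or above 50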
SENP8 conf: confirmation of human SENP8 protease inhibitors; 6,200 compounds, 40% hits; inhibition, % at 12.5 µM; Recombinant SENP8, Z-RLRGG-aminoluciferin luminescence, 60 min; AID 488912; shares compounds with SENP7 block;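 active means mean inhibition across replicates above about 50%, limit read from the data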
SENP6 confirm: human SENP6 inhibition, confirmed | inhibition, % at 12.5 µM | recombinant SENP6, Z-RLRGG-aminoluciferin luminescence | shares compounds with SENP7 block | 6,200 compounds, 58% hits
SENP7 conf: confirmation of human SENP7 protease inhibitors. inhibition, % at 12.5 µM. recombinant SENP7, Z-RLRGG-aminoluciferin luminescence, 40 min. AID 488917. 6,200 compounds, 69% hits. shares compounds with SENP7 block
Casp3 SENP sel: selectivity test for SENP inhibitors: human caspase-3 inhibition. inhibition, % at 12.5 µM. 6,200 compounds, 60% hits. shares compounds with SENP7 block. purified caspase-3, Z-DEVD-aminoluciferin luminescence, 60 min;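 active means mean inhibition above about 50%, limit read from the data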;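 further: plate controls were enzyme with DMSO for no effect and wells without caspase-3 for full effect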
Luc interf: luminescence interference (SENP counter-screen). shares compounds with SENP7 block. Pre-incubated SENP8/Z-RLRGG-aminoluciferin, luciferase luminescence interference. inhibition, % at 12.5 µM. 6,200 compounds, 39% hits. AID 488919;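 active means mean inhibition above about 50% when retested at one dose, limit read from the data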;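 further: plate controls were DMSO wells with completed reaction for no effect and substrate without enzyme for full effect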
* hit, by the source's call; i = inactive; / = no result given.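 How the source made its calls, unless noted: active means mean inhibition above about 50% in the one-dose retest (limit read from the data); inactive means the rest.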

SMILES	SENP8 block-1	SENP7 block	SENP6 inh	SENP8 block-2	Platelet DG rel	SENP8 conf	SENP6 confirm	SENP7 conf	Casp3 SENP sel	Luc interf
Oc1ccccc1N=N/C(=N/Nc1ccccc1O)c1ccccc1	15	1	1	2	-1	/	/	/	/	/
Fc1ccccc1SCc1nnc(-c2ccccc2Br)o1	1	43	14	53*	6	66*	67*	86*	49	30
OC(c1ccc(Cl)c(F)c1)c1ncc(-c2ccc(F)cc2)[nH]1 (configuration not stated)	9	/	/	/	/	/	/	/	/	/
COc1ccc(OCc2cc(C(=O)NC(C)Cc3cnccn3)no2)c(Cl)c1 (configuration not stated)	10	-7	-2	-1	7	/	/	/	/	/
O=C(Nc1ccc(N2CCOCC2)c2nonc12)C1CCCC1	35	24	49	24	3	/	/	/	/	/
Cc1ccc(C(=O)/C=C/Nc2ccc([N+](=O)[O-])cc2Br)cc1	-18	3	-14	-2	2	/	/	/	/	/
CCOc1ccc(C(=O)Nc2cccc(C)n2)cc1	19	91*	87*	80*	30	-9	83*	98*	94*	87*
Cc1ccc(C(=O)ONc2ccc(N=O)cc2)cc1	26	100*	96*	98*	59*	30	101*	104*	90*	31
O=C(NC1CCCC1)C(c1ccncc1)N(C(=O)c1csnn1)C1CCCC1 (configuration not stated)	10	-11	-14	-10	-1	/	/	/	/	/
Cc1ccccc1Nc1nnc(SCC2CCCCO2)s1 (configuration not stated)	8	87*	90*	77*	-1	81*	82*	97*	88*	77*
CCC(=O)Oc1ccc(-c2nc(-c3cccnc3)no2)cc1	25	99*	97*	97*	81*	99*	100*	103*	99*	98*
CCCc1nnc(NC(=O)C2CCN(C(=O)C3CC(=O)N(c4ccc(C)cc4)C3)CC2)s1 (configuration not stated)	12	-8	-21	-14	1	/	/	/	/	/
O=C(Nc1scc(-c2cccs2)c1C(=O)O)c1cccs1	-127	-8	87*	76*	7	-20	80*	95*	80*	85*
Clc1ccc2nc(-c3ccc4c(c3)OCO4)cn2c1	-416	79*	75*	78*	7	29	86*	70*	64*	11
Cc1cc(Cl)ccc1NC(=O)CCC(=O)N/N=C/c1cccnc1	-2	3	2	2	-9	/	/	/	/	/
CCOC(=O)C1(C)/C(=N/Nc2ccc(Cl)cc2)C(=O)C(=O)N1c1ccccc1 (configuration not stated)	19	5	-1	6	-3	/	/	/	/	/
COc1ccc(-c2cc(-c3ccc(C)cc3)n[nH]2)c(O)c1	7	37	58*	33	17	49	42	72*	14	32
CC1=NN(C(N)=S)C(=O)C1N=Nc1ccccc1[N+](=O)[O-] (configuration not stated)	28	/	/	/	/	/	/	/	/	/
O=c1oc2cc(O)c(Cl)cc2c2ccccc12	-89	11	61*	34	-2	50*	45	73*	68*	38
Cc1ccc(NC(=O)COc2ccccc2[N+](=O)[O-])nc1	4	70*	72*	50	4	15	42	81*	79*	7
CCOC(=O)CC[C@H](NC(=O)Cn1cnc(C(=O)Nc2ccc(C)c(C)c2)n1)C(=O)OCC	12	5	/	/	/	/	/	/	/	/
Cc1nc2ccc(NC(=O)CSc3nnc(C)s3)cc2[nH]1	6	3	-10	-2	4	/	/	/	/	/
Cc1ccc(C(=O)Nc2ccc3c(c2)OCO3)cc1Cl	0	51*	5	-11	23	-3	0	61*	36	-1
Cc1ncoc1C(=O)Nc1ccc2c(c1)OCCO2	3	77*	64*	60*	66*	70*	66*	89*	91*	72*
CSc1cccc(CN2CCC(CCC(=O)NC3CC3)CC2)c1	22	1	-5	11	1	/	/	/	/	/
